Compounds without any hit were thinned out: in the full panel of roughly 83,000, 20% have a hit.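 Compound tested at a single concentration for 48 hours in 96-well plates; a percent growth value below 10 was scored as active.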 The source made the active and inactive calls.

The source of these data is PubChem BioAssay (NCI).

In this test the test system is SK-MEL-28 melanoma. The experiment in a line: NCI-60 one-dose screen, 48 h (100 = growth as untreated, 0 = no growth, -100 = all killed). The conditions noted are these: 10 µM unless noted.
Turning to `CS(=O)(=O)c1ccc(-n2nc(C(=O)NCc3ccccc3)cc2-c2ccc(Cl)cc2)cc1`, the growth is 112% (inactive).

Turning to `CCCCCCCCc1cccc(CC(=O)Nc2ccc(C)cc2C(=O)O)c1`, the growth is 65.5% [25 µM] (inactive).

For `COc1ccc(-c2cc(C(=O)Oc3ccc(C=O)cc3OC)nn2-c2ccc(S(C)(=O)=O)cc2)cc1`, the growth was 117% (inactive).

In the case of `O=C(NN1C(=O)/C(=C/C=C/c2ccc([N+](=O)[O-])o2)SC1=S)c1ccncc1`, the growth was -88.9% (active).

In the case of `N#Cc1c(-c2ccc(F)cc2)nc(SCc2ccccc2)nc1N1CCNCC1`, the growth is -96.3% (active).

With `COc1ccc(/C=C/C(=O)c2ccc(OC)c(S(N)(=O)=O)c2)c(C(F)(F)F)c1`, the growth was 35.5% (inactive).

As for `COc1ccccc1Nc1nnc(-c2c[nH]c3ccccc23)o1`, the growth is 49.2% (inactive).

For `COc1ccc2c(c1)N=c1c-2cc2c(O)[nH]c(=S)n2c1=O`, the growth was 72.6% (inactive).

`CS(=O)(=O)Nc1cc(-c2ccc3ncnc(N4CCc5cc(F)c(Cl)cc54)c3c2)cnc1Cl`: the growth is -0.47% (active).

`Cc1nn(-c2ccccc2)c2nc(C)n(CC(=O)N/N=C/c3cccc([N+](=O)[O-])c3)c(=O)c12`: the growth was 106% (inactive).

Take `CCC(=O)c1cc(C(=O)OC)c2ccc3c4ccccc4ccc3n12`: the growth was 99.6% (inactive).

`Cc1ccc(C(=O)Nc2cc(-n3cnc(F)c3)cc(C(F)(F)F)c2)cc1C#Cc1cnc2cccnn12`: the growth was 29.3% (inactive).

For `O=C(N=Nc1c(O)[nH]c2ccc(Cl)cc12)c1ccc2nc(-c3ccc(Cl)cc3)[nH]c2c1`, the growth was -79.3% (active).
